According to PubChem BioAssay:

biological target: Calmodulin-1 (Homo sapiens) (UniProt P0DP23); assay: small molecules binding Ca-loaded calmodulin-1 – biochemical, small-molecule microarray, Cy5-labelled CALM1, plus calcium, artefact control for SMM control-protein annotation, profiling panel (AID 1112); details: Cy5-CALM1 binding fluorescence, higher = more signal;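 note: score merges spot fluorescence with signal to noise from triplicate slides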

| Compound | composite z-score |
| --- | --- |
| CC[C@H]1C2=C3C(CC[C@H]4C(OC)OC[C@](C)([C@@H]34)N(C(=O)OC(C)(C)C)C2)C(CO)C1CO (stereo not given in full) | 1.38 |
| CC(C)(C)OC(=O)CC[C@@]1(C(=O)NCc2ccccc2)N=C(c2ccc(OCCCO)cc2)O[C@@H]1c1ccccc1 | 1.26 |
| CC(C)[Si](OCC[C@H]1O[C@]2(C(=O)N(Cc3ccccc3)c3ccccc32)[C@@H](C)[C@@H]1[Si](C)(C)O)(C(C)C)C(C)C | 0.3 |
| C[C@H]1COC(=O)[C@H](Cc2ccccc2)NC(=O)[C@@H](C)COC(=O)[C@H](Cc2ccccc2)NC1=O | -0.589 |
| COc1ccc([Si](C)(C)[C@H]2[C@H](CC(=O)N3Cc4ccccc4C[C@H]3CO)O[C@@]3(C(=O)N(Cc4cccc(N5CCOC5=O)c4)c4ccccc43)[C@@H]2C)cc1 | -1.13 |
| CO[C@H]1COC(=O)[C@@H](OCc2ccccc2)C=C[C@H](C)[C@@H](OC)COC(=O)[C@H](OCc2ccccc2)C=C[C@@H]1C | -1.26 |
| C=C(COC)C(=O)CC[C@H](OC(=O)c1ccccc1-c1ccccc1C(=O)O)c1cccc(OCCO)c1 | 0.733 |
| Cc1ccc(S[C@]2(C(=O)O)CC(=O)N(Cc3ccccc3)[C@@H]2c2ccc(CO)cc2)cc1 | 0.965 |
| O=C(O)[C@@H]1Cc2c([nH]c3ccccc23)[C@@H](c2ccccc2)N1 | -0.568 |

system: not listed separately; assay: probe aWnt5a binding to arrayed compounds – biochemical, biotinylated probe, 635/667 nm fluorescence, primary screen (AID 1113); details: small-molecule microarray, higher = more signal;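 note: score merges 667 nm fluorescence intensity with signal-to-noise per printed feature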

| Compound | composite z-score |
| --- | --- |
| C=CCN1C(=O)[C@@]2(Cc3ccccc3)N=C(c3ccc(OCCCO)cc3)O[C@H]2c2ccccc21 | -0.0814 |
| CC(=O)Nc1ccc([C@H]2[C@H](C)CC[C@H]3C(=O)N4[C@@H](CC[C@@H](C)[C@@H]4c4ccc(NC(C)=O)cc4)C(=O)N32)cc1 | -0.176 |
| COc1cc2c(cc1OC)CN(C(=O)[C@@H]1[C@H]3C(=O)O[C@H](c4ccccc4)[C@H](c4ccccc4)N3[C@H](c3ccccc3OCCO)[C@@]13C(=O)Nc1ccccc13)CC2 | 0.213 |
| CCOC(=O)C[C@H]1[C@H](OC(=O)Cc2ccc3c(c2)OCO3)[C@@H](NC(=O)c2ccc3ccccc3c2)c2cc(OCCCO)ccc2N1C(=O)Cc1ccc(OC)cc1 | -0.159 |
| CO[C@@H]1COC(=O)[C@H](C)NC(=O)CC=C[C@@H](C)[C@H](OC)COC(=O)[C@H](C)NC(=O)CC=C[C@H]1C | -0.0684 |
| CO[C@H]1COC(=O)CC=C[C@H](C)COC(=O)[C@@H](OCc2ccccc2)C=C[C@@H]1C | -0.286 |
| CCCC[C@@H]1C[C@H]1[C@@H](NC(=O)c1ccccc1)c1ccccc1C(F)(F)F | -0.127 |
| CO[C@@H]1COC(=O)[C@H](C)NC(=O)CC=C[C@@H](C)[C@H](NS(=O)(=O)c2ccc(C)cc2)COC(=O)CC=C[C@@H]1C | -0.0718 |
| CC(=O)NCCCC[C@@H]1NC(=O)[C@H]2C[C@@H](C(=O)NCCCCCCN(C)C)[C@@H](c3cccc(OCCO)c3)N2C1=O | -0.0185 |
| NC(=O)NCC#Cc1ccc2c(c1)[C@]1(C(=O)N2)[C@H](c2ccccc2OCCO)N2[C@H](c3ccccc3)[C@H](c3ccccc3)OC(=O)[C@H]2[C@@H]1C(=O)N1CCN(c2ncccn2)CC1 | -0.124 |
| C[C@]1(C(=O)NCc2ccccc2)c2ccccc2C(=O)N(Cc2cc(C(F)(F)F)cc(C(F)(F)F)c2)[C@H]1c1ccc(CO)cc1 | -0.0519 |
| C=C(COC)/C(=C/C[C@@H](OC(C)=O)c1cccc(OCCO)c1)c1cc(C(=O)OC)ccc1OC | -0.091 |
| COC(=O)[C@H]1[C@@H]2COc3ccccc3[C@H]2N[C@H]1C(=O)OC | -0.0161 |
| CCc1cccc(NC(=O)O[C@H]2[C@H](OC(=O)Nc3ccccc3)[C@@H](OC(=O)Nc3ccccc3)[C@@H](OC)O[C@@H]2CO)c1 | 0.0267 |
| C=CCN1C(=O)[C@]2(O[C@H](CCn3cc(CCO)nn3)[C@@H]([Si](C)(C)c3ccc(OC)cc3)[C@@H]2C)c2cc(NC(=O)c3ccc(OC)cc3)ccc21 | -0.124 |
| C=C(COC)/C(=C/C[C@H](OC(C)=O)c1ccc(OCCO)cc1)c1cnc2ccccc2c1 | -0.001 |
| [N-]=[N+]=NCc1ccccc1C[C@]1(C(=O)N2CCCCC2)N=C(c2ccc(OCCCO)cc2)O[C@H]1c1ccccc1CN=[N+]=[N-] | 0.0375 |
| CO[C@H]1O[C@H](CO)[C@@H](OC(=O)Nc2ccccc2)[C@H](OC(=O)Nc2ccc3c(c2)OCO3)[C@@H]1OC(=O)Nc1ccc2c(c1)OCO2 | -0.0944 |

| Compound | composite z-score |
| --- | --- |
| CCOC(=O)C1=C[C@@H](c2ccccc2)N(S(=O)(=O)c2ccc(C)cc2)[C@H]1c1ccc(F)cc1 | -0.0718 |
| CCCC=C(CCC)[C@@H](NC(=O)c1ccc(C(F)(F)F)cc1)c1ccccc1 | 0.0094 |
| COC(=O)C[C@H]1O[C@]2(C(=O)N(Cc3ccccc3)c3ccc(I)cc32)[C@@H](C)[C@@H]1[Si](C)(C)c1ccc(OC)cc1 | -0.0462 |
| CCC(=O)[C@]12O[C@@]3([C@@H]4C(=O)OCC[C@@H]41)N(CC)C(C)=C(C(=O)OC)[C@@H](c1ccccc1)N3C2=O | -0.147 |
| COCCOC(=O)N1C(=O)[C@@]2(c3cc(C#CC4=CCCCC4)ccc31)[C@H](c1ccc(O)cc1)N1[C@H](c3ccccc3)[C@H](c3ccccc3)OC(=O)[C@H]1[C@@H]2C(=O)N1CCCCCCC1 | -0.0732 |
| O=C(CS)NCCCCCNC(=O)[C@H]1C[C@H]2C(=O)N3CCC[C@H]3C(=O)N2[C@H]1c1ccc(O)cc1 | -0.197 |
| CSCC[C@@H]1NC(=O)CC=C[C@@H](C)COC(=O)[C@H](CCSC)NC(=O)CC=C[C@@H](C)COC1=O | -0.168 |
| COCCOC(=O)N1C(=O)[C@@]2(c3cc(C#CCNC(N)=O)ccc31)[C@H](C(=O)N1CCCCCCC1)[C@H]1C(=O)O[C@H](c3ccccc3)[C@H](c3ccccc3)N1[C@@H]2c1ccccc1OCCO | 0.193 |
| O=C1O[C@H](c2ccccc2)[C@H](c2ccccc2)N2[C@H]1[C@@H](C(=O)Nc1nc3ccccc3s1)[C@]1(C(=O)Nc3ccc(C#CC4(O)CCCCCC4)cc31)[C@H]2c1ccc(O)cc1 | -0.0125 |
| CC[C@H]1C2=C3C(CC[C@H]4C(OC)OC[C@](C)([C@@H]34)N(C(=O)OC(C)(C)C)C2)C(CO)C1CO (stereo not given in full) | 0.379 |
| CC(C)(C)OC(=O)CC[C@@]1(C(=O)NCc2ccccc2)N=C(c2ccc(OCCCO)cc2)O[C@@H]1c1ccccc1 | 0.0077 |
| CC(C)[Si](OCC[C@H]1O[C@]2(C(=O)N(Cc3ccccc3)c3ccccc32)[C@@H](C)[C@@H]1[Si](C)(C)O)(C(C)C)C(C)C | -0.216 |
| C[C@H]1COC(=O)[C@H](Cc2ccccc2)NC(=O)[C@@H](C)COC(=O)[C@H](Cc2ccccc2)NC1=O | -0.236 |
| COc1ccc([Si](C)(C)[C@H]2[C@H](CC(=O)N3Cc4ccccc4C[C@H]3CO)O[C@@]3(C(=O)N(Cc4cccc(N5CCOC5=O)c4)c4ccccc43)[C@@H]2C)cc1 | -0.0731 |
| CO[C@H]1COC(=O)[C@@H](OCc2ccccc2)C=C[C@H](C)[C@@H](OC)COC(=O)[C@H](OCc2ccccc2)C=C[C@@H]1C | -0.147 |
| C=C(COC)C(=O)CC[C@H](OC(=O)c1ccccc1-c1ccccc1C(=O)O)c1cccc(OCCO)c1 | 0.0519 |
| Cc1ccc(S[C@]2(C(=O)O)CC(=O)N(Cc3ccccc3)[C@@H]2c2ccc(CO)cc2)cc1 | -0.172 |
| O=C(O)[C@@H]1Cc2c([nH]c3ccccc23)[C@@H](c2ccccc2)N1 | -0.141 |
